NR5A2 inv ag: inverse agonists of human LRH-1 (NR5A2); O00482; HEK293T StAR-luciferase reporter, LRH-1 transfected, 24 h; inhibition, % at 3.6 µM; 360,000 tested, 0.13% active;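 active means inhibition above the mean inhibition of all tested compounds plus 3 SD, cut at about 73% in these data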;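 further: 0% = DMSO wells and 100% = reporter-only cells lacking LRH-1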
Target sequence (O00482 whole entry, looked up): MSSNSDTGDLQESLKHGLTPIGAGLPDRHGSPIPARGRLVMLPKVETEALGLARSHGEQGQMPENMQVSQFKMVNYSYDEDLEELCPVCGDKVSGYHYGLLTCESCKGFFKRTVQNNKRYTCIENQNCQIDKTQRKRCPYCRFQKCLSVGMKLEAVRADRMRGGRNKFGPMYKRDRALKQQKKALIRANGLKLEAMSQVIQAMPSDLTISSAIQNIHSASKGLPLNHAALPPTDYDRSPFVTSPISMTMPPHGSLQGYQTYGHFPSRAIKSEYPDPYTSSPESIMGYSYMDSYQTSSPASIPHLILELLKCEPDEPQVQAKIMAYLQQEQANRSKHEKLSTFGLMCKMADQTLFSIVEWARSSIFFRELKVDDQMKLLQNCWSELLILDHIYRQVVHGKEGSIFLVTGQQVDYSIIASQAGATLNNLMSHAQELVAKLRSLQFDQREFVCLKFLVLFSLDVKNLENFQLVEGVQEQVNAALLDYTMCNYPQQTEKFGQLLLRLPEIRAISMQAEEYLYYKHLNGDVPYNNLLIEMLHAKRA
GalR3 antag: antagonists of human GalR3; O60755; HEK293 GalR3-CNG cAMP membrane potential fluorescence; galR3 body fused to GalR1 C-terminus; inhibition, % at 3 µM; 360,000 tested, 0.44% active; AID 651719;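 active means inhibition above the screen-wide average plus 3 SD, cut at about 13% in these data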;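 further: forskolin and galanin both at EC90 stimulate the cells; cAMP rise reported by CNG channel membrane potential dye signal; 0% = forskolin plus galanin with DMSO and 100% = forskolin alone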
COUP-TFII inh: inhibitors of human COUP-TFII (NR2F2). AID 686940. inhibition, % at 8.6 µM. HEK293T NGFI-A luciferase reporter, luminescence. 370,000 tested, 0.7% active;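 active means inhibition above a per-plate cutoff, mean inhibition of test wells between control levels plus 3 SD, cut at about 38% in these data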;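 further: cells cotransfected with COUP-TFII expression vector driving the NGFI-A reporter; 0% = median of COUP-TF2 test wells and 100% = reporter-only cells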
NCOA3 inh: human NCOA3 inhibition; Q9Y6Q9; HEK293 GAL4-SRC3 luciferase reporter, luminescence; inhibition, % at 3.6 µM; 360,000 tested, 0.17% active; AID 588352;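 active means inhibition above a per-campaign cutoff, the mean of all compounds plus 3 SD, cut at about 60% in these data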;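 further: 0% = DMSO-treated cells and 100% = gossypol-treated cells at 36 µM; higher means less SRC3-driven luciferase light from the GAL4 reporter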
SRC2 inh: inhibits human steroid receptor coactivator 2; 370,000 tested, 0.17% active; Q15596; inhibition, % at 9 µM; HEK293 GAL4-SRC2 luciferase reporter, luminescence;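 active means inhibition above the mean inhibition of all tested compounds plus 3 SD, set per campaign, cut at about 52% in these data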;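 further: 0% = DMSO treated cells and 100% = cells given Gossypol at 36 µM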
SRC1 inh: inhibitors of human steroid receptor coactivator 1 (SRC1) | inhibition, % at 3.6 µM | 360,000 tested, 0.12% active | HEK293 GAL4-SRC1 luciferase reporter, luminescence | Q15788;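 active means inhibition above the campaign mean plus 3 SD, with each screening campaign given its own cutoff, cut at about 60% in these data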;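 further: 0% = DMSO treated cells and 100% = gossypol at 36 µM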
Gal4-VP16 ctr: inhibits VP16 reporter, flagging COUP-TFII antagonist hits; shares compounds with COUP-TFII inh; HEK293 Gal4-VP16 luciferase reporter, luminescence; inhibition, % at 8.5 µM; 2,500 tested, 25% active; AID 687007; in the data active means inhibition above about 13%
NR2F2 inh conf: COUP-TFII (NR2F2) inhibition, confirmation assay | shares compounds with COUP-TFII inh | HEK293 NGFI-A luciferase reporter, luminescence | inhibition, % at 8.5 µM | 2,500 tested, 45% active | AID 687008;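 active means mean inhibition over three repeats above a set limit taken from the earlier primary screen, cut at about 38% in these data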;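 further: 100% = cells given the luciferase reporter alone without the COUP-TF2 vector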
* hit, by the source's call; / = not tested or not shown. A selection: hits, their analogues and other compounds. The true share with any hit is near 1.1%.

SMILES	NR5A2 inv ag	GalR3 antag	COUP-TFII inh	NCOA3 inh	SRC2 inh	SRC1 inh	Gal4-VP16 ctr	NR2F2 inh conf
CCOC(=O)[C@]12CCCCC/C=C\1N(Cc1ccc(OC)cc1)C(=O)[C@H]2CC(=O)NCCCCc1ccccc1	/	/	0	/	-3	/	/	/
O=C(CN1C(=O)c2ccccc2S1(=O)=O)c1ccc2c(c1)OCCO2	62	-6	89*	85*	89*	82*	83*	99*
CN(c1ccc(OCC(=O)OCC(=O)Nc2ccc(F)cc2)cc1)S(=O)(=O)c1ccc(Cl)cc1	-2	5	2	11	-19	1	/	/
Cc1ccc(-n2c(SCC(=O)Nc3ccc(OCc4ccccc4)cc3)nnc2-c2cnccn2)cc1	/	/	-11	/	3	/	/	/
Cc1nn(-c2ccccc2)c(N2CCCC2)c1/C=N/NC(=O)c1ccccc1O	-58	-4	1	0	-5	-3	/	/
O=C(CSc1ccccc1)NC1CCCCN(Cc2cccc(Cl)c2)C1=O (stereo unspecified)	/	/	13	/	-12	/	/	/
COc1ccc(-c2csc(NC(=O)Cc3ccccc3F)n2)cc1OC	6	11	49*	0	-6	9	-14	2
Cc1ccc(C(=O)N2CCC(Cc3ccccc3)CC2)cc1S(=O)(=O)N1CCOCC1	-12	-1	17	-13	17	-8	/	/
COc1ccc(CNc2ncnc3sccc23)cc1	34	-10	49*	28	32	8	1	39*
CC(=O)N1CCOc2ccc(S(=O)(=O)NCC3CCC(C(=O)NCCC(C)C)CC3)cc21 (stereo unspecified)	-3	-2	14	2	-17	12	/	/
COc1ccccc1N(C)S(=O)(=O)c1ccc(C(=O)Nc2cccc(S(=O)(=O)N3CCOCC3)c2)cc1	13	0	50*	25	24	6	4	26
CCOC(=O)[C@]12CCCCC/C=C\1N(Cc1ccc(OC)cc1)C(=O)[C@H]2CC(=O)N1CCSCC1	/	/	7	/	-19	/	/	/
Cc1nc2ccccn2c1-c1ccnn1S(=O)(=O)c1ccc(F)cc1	17	6	49*	34	24	2	-2	11
CCc1cc(C(=O)c2ccccc2OC)c(N)s1	8	-4	15	3	4	-8	/	/
COc1ccc(-n2ncc3c(N(C)C4CCCCC4)ncnc32)cc1	79*	-1	89*	79*	63*	79*	74*	94*
Cc1cccc(N2CC(C(=O)Nc3cccc(S(=O)(=O)N4CCCCC4)c3)CC2=O)c1C (stereo unspecified)	-6	-6	47*	25	20	-3	3	14
CN1C(=O)N(C)N(Cc2ccccc2)C(=O)N1Cc1ccccc1	/	-7	15	/	-15	/	/	/
CCOc1cc2c(cc1OC)C(NC(=O)C(F)(F)F)CC2=O (stereo unspecified)	-10	-5	-29	-22	-21	2	/	/
CCN1CCN(c2cc(C)c3cc(NC(=S)N4CCCC(C)C4)ccc3n2)CC1 (stereo unspecified)	32	-5	46*	40	29	20	26*	35
Cc1ccnc(OC(C(=O)O)C(OCc2ccccc2)(c2ccccc2)c2ccc(C(F)(F)F)cc2)n1 (stereo unspecified)	19	-2	47*	35	-30	8	6	14
OCC1(Cc2cccc(F)c2)CCN(Cc2cccc3nccnc23)CC1	-5	-3	11	11	-10	-1	/	/
Nc1[nH]n2c(=O)c3c(nc2c1N=Nc1ccc(Cl)cc1)CCCC3	-11	3	5	-15	-16	-8	/	/
CC(=O)N1C[C@H]2CON(C)[C@H]2C[C@H]1c1cccc(-c2ccccc2C)c1	-15	-7	78*	-16	-12	-14	-11	-5
CCc1cc2c(nc1CC)CCCN2Cc1ccccc1C(F)(F)F	/	-1	2	/	17	/	/	/
Cc1ccc(-c2csc(N3CCN(CCCn4c(C(F)(F)F)nc5ccccc54)CC3)n2)cc1	9	-1	6	-2	2	-1	/	/
SMILES	NR5A2 inv ag	GalR3 antag	COUP-TFII inh	NCOA3 inh	SRC2 inh	SRC1 inh	Gal4-VP16 ctr	NR2F2 inh conf
COc1ccc(C(=O)O/N=C(\N)c2ccccn2)cc1	-22	2	48*	-38	42	-33	-168	-104
COC(=O)c1ccccc1NC(=O)CSc1nc(C)cc(C)n1	4	-3	-4	19	-24	-2	/	/
Nc1ccc(Oc2ccccc2-c2ccccc2)cc1	48	-2	78*	58	83*	44	77*	73*
C(=NN1CCCCCC1)c1ccc2ccccc2n1	91*	-5	95*	90*	84*	88*	89*	104*
CCOC(=O)C1CCCN(C(=O)c2ccc3c(c2)C(C)(C)CCC3(C)C)CC1 (stereo unspecified)	1	-8	26	14	3	19	/	/
CS(=O)(=O)N(CC(=O)N1CCN(c2cccc(Cl)c2)CC1)C1CCCCC1	2	-3	-5	14	19	-16	/	/
CCOC(=O)C1=CCN(S(=O)(=O)c2ccc(F)cc2)C1c1ccc(Cl)cc1 (stereo unspecified)	/	-6	-3	/	7	/	/	/
Cc1ccc(-c2cc(N)n(Cc3ccc(Cl)cc3)n2)cc1	38	89*	48*	0	-21	-5	-19	21
CCCCCCCCCCn1ccc(=N)cc1	86*	97*	82*	71*	26	48	13*	79*
COc1ccc2c(c1)NC(=O)[C@@]2(CCN1C(=O)c2ccccc2C1=O)c1[nH]c2ccccc2c1CCN1C(=O)c2ccccc2C1=O	/	/	-6	/	/	/	/	/
CN(C(=O)c1cnc(N2CCN(c3ncccn3)CC2)c2ccccc12)c1ccc(Cl)cc1	0	-4	-6	4	-36	10	/	/
O=C(N/N=C/c1sc(N2CCOCC2)nc1-c1ccccc1)c1cccc(S(=O)(=O)N2CCOCC2)c1	75*	0	54*	72*	6	66*	0	50*
CCN(CC)S(=O)(=O)c1ccc(Oc2ccc(S(=O)(=O)N(CC)CC)cc2)cc1	22	-2	38*	12	16	2	3	9
COc1cccc(-c2ccc(-c3noc(-c4ccccc4F)n3)c(OC)n2)c1	-7	-6	3	15	-1	0	/	/
Cc1ccc(S(=O)(=O)N2CCC(=O)N(CCOCc3ccc(C(F)(F)F)cc3)CC2)cc1	18	9	51*	11	14	11	0	38*
Cc1nc(N2CCN(c3ccccn3)CC2)c2c(C)c(C(=O)Nc3c(F)cc(F)cc3Br)sc2n1	-25	-7	42*	7	-8	-4	0	25
Cc1cccc(C)c1OCc1cc(C(=O)NC2CCC2)no1	-42	-2	-10	-17	-22	-26	/	/

Bioassay records: PubChem, The Scripps Research Institute Molecular Screening Center
